Assay results from PubChem BioAssay (NCI).
About 79,000 compounds went through this panel and 15% of them were active in at least one assay; those are over-represented in the sample as a whole. Cut-off read from the data, not from the text of the source: active = growth inhibition above about 70%; inactive = the rest.

Experiments:
[1] = NCI Yeast Anticancer Drug Screen. Data for the rad50 strain (AID 155);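 note: 0% = growth of vehicle-only cultures of the same strain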; conditions: S. cerevisiae rad50 strain growth inhibition; at 50.0 µM; stronger effect = higher value
Method in brief: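 A DNA repair-deficient yeast mutant serves as the test organism; compound-induced growth inhibition is calculated against vehicle-treated cells.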

[2] = NCI Yeast Anticancer Drug Screen. Data for the mec2-1 strain (AID 157); conditions: S. cerevisiae mec2-1 strain, at 50.0 µM, stronger effect = higher value
Method in brief: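 Compounds were applied to mec2-1 yeast cells. Their growth was then compared with that of vehicle-treated cultures to give growth inhibition.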

[3] = NCI Yeast Anticancer Drug Screen. Data for the sgs1 mgt1 strain (AID 161);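 note: 0% = growth of cultures given vehicle only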; conditions: S. cerevisiae sgs1 mgt1 strain, at 50.0 µM, stronger effect = higher value
Method in brief: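 Compounds are added to genetically altered yeast, and growth is compared with cultures given vehicle alone to give percent inhibition.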

[4] = NCI Yeast Anticancer Drug Screen. Data for the cln2 rad14 strain (AID 165);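 note: 0% = growth equal to vehicle treated cultures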; conditions: S. cerevisiae cln2 rad14 strain, at 50.0 µM, stronger effect = higher value
Method in brief: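 Strain: cln2 rad14 yeast, altered in cell cycle control and DNA damage repair. Read-out: growth inhibition vs vehicle.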

[5] = NCI Yeast Anticancer Drug Screen. Data for the bub3 strain (AID 167); conditions: S. cerevisiae bub3 mutant strain, at 50.0 µM, stronger effect = higher value
Method in brief: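 Inhibition values come from growth of compound-treated mutant yeast normalised to vehicle-treated controls.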

[6] = NCI Yeast Anticancer Drug Screen. Data for the mlh1 rad18 strain (AID 175); conditions: S. cerevisiae mlh1 rad18 strain growth inhibition; at 50.0 µM; stronger effect = higher value
Method in brief: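 A repair-deficient yeast strain is exposed to test compound, and growth is scored relative to vehicle-treated controls.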

Measured: growth inhibition

CC(C)CCCC(C)C1CCC2C3CC=C4CC(OC(=O)Nc5ccc(S(=O)(=O)N6CCCCC6)cc5)CCC4(C)C3CCC12C (stereo not given)
inactive: [1] 2.3% | [2] 2.45% | [3] 1.65% | [4] -5.8% | [5] -3.75% | [6] 6.45%

O=C(COc1ccc(Cl)cc1)Nc1ccc(I)cc1
inactive: [1] 0.05% | [2] -4.85% | [3] 0.6% | [4] -5.15% | [5] -1.45% | [6] 6.45%

CC(=C(C#N)C#N)c1ccccc1
inactive: [1] 11% | [2] 2.5% | [3] 13.1% | [4] 6.45% | [5] 2.8% | [6] 5.45%

FC1(F)C2(OCCO2)C(F)(F)C12OCCO2
inactive: [1] -1.6% | [2] -5.25% | [3] -1.8% | [4] -1.1% | [5] -8.5% | [6] -4.8%

O=C(O)c1ccc(NS(=O)(=O)Cc2ccccc2)cc1
inactive: [1] -14.3% | [2] -24.1% | [3] -41.5% | [4] -22.4% | [5] -36.5% | [6] -6.3%

O=C1CCCCCCCC(=O)Nc2ccc3nc4ccccc4c(c3c2)SCCCCCCCCCCCCSc2c3ccccc3nc3ccc(cc23)N1
inactive: [1] -9.85% | [2] -6.5% | [3] -20.9% | [4] -9.15% | [5] -3.2% | [6] -10.3%

COC(=O)COc1ccccc1[N+](=O)[O-]
inactive: [1] -0.15% | [2] 2.55% | [3] 0.6% | [4] 3.7% | [5] 5.25% | [6] 4.45%

O=c1cc(-c2ccc(Cl)cc2)oc2cc(OCCCOc3ccc4c(=O)cc(-c5ccc(Cl)cc5)oc4c3)ccc12
inactive: [1] 40.9% | [2] 37.5% | [3] 12.8% | [4] -33.1% | [5] 19.9% | [6] 25.1%

COC(=O)C1OC(n2ccc(=O)[nH]c2=O)C(OC(C)=O)C(OC(C)=O)C1OC(C)=O (stereo not given)
inactive: [1] 2.2% | [2] -3.4% | [3] -1.3% | [4] -9.55% | [5] 1.45% | [6] 6.6%

O=C1OC(c2ccc([N+](=O)[O-])cc2)=N/C1=C\c1cc(Br)ccc1O
inactive: [1] 52.8% | [2] 28.5% | [3] 49.7% | [4] 64.3% | [5] 50.4% | [6] 35%

COC1C(O)CC(OC2C(C)OC(Oc3cc(O)c4c(O)c5c(cc4c3)C[C@@H]([C@H](OC)C(=O)[C@@H](O)[C@@H](C)O)[C@H](OC3CC(OC4CC(OC6CC(C)(O)C(O)C(C)O6)C(O)C(C)O4)C(O)C(C)O3)C5=O)CC2OC(C)=O)OC1C (stereo not given in full)
inactive: [1] -7.9% | [2] -3.45% | [3] -32.9% | [4] 10% | [5] 2.45% | [6] 0.4%

CCN(CC)c1ccc(N=C2C=C(C(=O)Nc3ccc(C(=O)O)cc3)C(=O)c3ccccc32)c(C)c1
inactive: [1] -10.2% | [2] -25% | [3] -16.9% | [4] 0.9% | [5] -0.65% | [6] -18.2%

c1cncc([O][Ge]([O]c2cccnc2)([O]c2cccnc2)[O]c2cccnc2)c1
inactive: [1] 8.6% | [2] 15.8% | [3] 31% | [4] 24.1% | [5] 3% | [6] 35.8%

CC(O)CCNC(=O)c1ccccc1 (stereo not given)
inactive: [1] -10.4% | [2] -16.2% | [3] -11.3% | [4] -25.8% | [5] -13.3% | [6] -5%

O=C(Nc1cc(Cl)ccc1Cl)c1ccccc1Cl
inactive: [1] 2.9% | [2] -6.7% | [3] 14.8% | [4] 8.85% | [5] 19.9% | [6] 20.5%

Cc1cccc(Cl)c1NC1=NCCN1C(=O)CC(=O)c1ccccc1
inactive: [1] 54.1% | [2] -9.2% | [3] 1.1% | [4] 12.8% | [5] 2.05% | [6] 32.7%

CN1CCN(C(=S)C(O)(c2ccccc2)c2ccccc2)CC1
inactive: [1] 1.75% | [2] -1.85% | [3] -2.35% | [4] 1.45% | [5] 16.1% | [6] -8.6%

CC(=S)N=Cc1c(N)[nH]n(-c2ccccc2)c1=O
inactive: [1] -40.5% | [2] -12.8% | [3] -24.6% | [4] -0.3% | [5] -20.1% | [6] -24.5%

O=[N+]([O-])c1ccc(-c2ccc([N+](=O)[O-])cc2)cc1
inactive: [1] -2.05% | [2] -0.95% | [3] 7.7% | [4] -38.5% | [5] 22.6% | [6] -13.3%

CSC(=Nc1nnc(-c2ccc([N+](=O)[O-])cc2)s1)SC
inactive: [1] 8.35% | [2] 1.2% | [3] -23.6% | [4] -11.6% | [5] -5.5% | [6] -47%
